According to PubChem BioAssay (NCATS):
This is one part of the list. Results filed as inconclusive are left out. Active and inactive are the calls of the source. The call rests on the fitted dose curve; in most records, active means well fitted inhibition curve with a large enough effect; inconclusive means small, poorly fitted or top-dose-only effect, or another doubt; inactive means no such curve, though single readings can be large or run the other way.

molecular target: Vitamin D3 receptor (Homo sapiens) (UniProt P11473); assay: qHTS for Inhibitors of the vitamin D receptor (VDR): Hit Validation in Primary Screen (AID 602199); conditions: VDR-coactivator inhibition assay, qHTS confirmation
Text: The vitamin D receptor (VDR) is a ligand-activated transcription factor and is partially responsible for the regulation of the endocrine system. This includes the transcriptional regulation of genes involved in the production of the parathyroid hormone (PTH) and the regulation of the blood calcium level. High levels of PHT can cause hypercalcemia in the case of primary and tertiary hyperparathyroidism. The VDR-mediated gene regulation, activated by its ligand 1,25-dihydroxyvitamin D3 (1,25-(OH)2D3), is governed by the recruitment of coactivators. Our hypothesis is that small molecules, with the ability to inhibit the interaction between VDR and certain coactivators, are able to selectively modulate VDR-mediated transcription. Our long term objective is the application these VDR-coactivator inhibitors to study the role of VDR-coactivator binding for specific VDR regulated genes. Ultimately, these molecules can be developed into new treatments for hypercalcemic hyperparathyroidism. No small molecule or non-peptide inhibitors are known for the VDR-coactivator interaction.
In a collaboration between the University of Wisconsin, Milwaukee and the NIH Chemical Genomics Center (NCGC) a HTS-compatible enzymatic assay was developed. The assay uses fluorescence polarization as its read-out to measure the inhibition between VDR and coregulator peptide SRC2-3 exerted by small molecules. This assay was used to screen the NIH Molecular Libraries Small Molecule Repository (MLSMR).
NIH Chemical Genomics Center [NCGC]
NIH Molecular Libraries Probe Centers Network [MLPCN]
Assay Submitter (PI): Alexander Arnold, University of Wilwaukee
Four microliter of either 800nM VDR, 5uM LG19078, and […]nM SRC2-3 Alexa 647 (all final concentrations) in columns 1, 2, and 5 to 48 or […]nM SRC2-3 Alexa 647 in columns 3 and 4 are dispensed into black medium-binding solid bottom Greiner plates. Both solutions are kept at 4 deg C and protected from light and dispensed using a Kalypsys dispenser. Then 23nl of compounds and controls are added with Kalypsys pintool. The control is 26.5mM CBT358 (final concentration of 151uM) and the compounds' final range in concentration is 457nM - 114uM. Plate is centrifuged at 1000 RPM for 15 seconds to remove any residual bubbles. The plate is then incubate at ambient room temperature for 2 hours. It is then read on the Envision for a fluorescent polarization read-out (Ex 620 nm/Em 688 nm)
Potency means the concentration at half of the fitted maximal effect.

Vitamin D3 receptor (Homo sapiens), sequence (P11473 whole entry, looked up): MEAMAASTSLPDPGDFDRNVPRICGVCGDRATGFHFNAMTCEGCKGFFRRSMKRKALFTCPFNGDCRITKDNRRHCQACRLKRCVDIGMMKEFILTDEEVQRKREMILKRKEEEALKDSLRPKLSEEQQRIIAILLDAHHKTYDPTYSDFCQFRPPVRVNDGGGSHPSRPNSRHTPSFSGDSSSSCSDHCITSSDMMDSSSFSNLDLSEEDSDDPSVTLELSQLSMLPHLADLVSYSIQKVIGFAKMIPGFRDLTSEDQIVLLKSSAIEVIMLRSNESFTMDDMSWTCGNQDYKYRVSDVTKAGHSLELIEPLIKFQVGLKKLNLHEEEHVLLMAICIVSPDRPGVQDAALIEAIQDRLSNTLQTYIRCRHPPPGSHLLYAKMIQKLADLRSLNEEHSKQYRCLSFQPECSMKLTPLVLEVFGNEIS

Potency, active:
COc1ccc(OCc2nnc3n2N=C(c2ccccc2)C(CC(=O)O)S3)cc1 (stereo not given) 1.58 µM, O=c1[nH]c(/C=C\c2cccc(C(F)(F)F)c2)nc(O)c1[N+](=O)[O-] 18.9 µM, CN(C)N=Nc1ccc2nc[nH]c2c1 10.6 µM, Cc1nc(-c2ccccc2)sc1C(=O)/C=C/c1ccccc1 16.8 µM, O=[N+]([O-])/C=C/c1ccc2c(ccn2Cc2ccccc2)c1 6.7 µM, CC(=O)N1CC[n+]2c(-c3ccc([N+](=O)[O-])cc3)csc21 10 µM, O=C(/C=C/c1ccc(Cl)cc1Cl)c1cccnc1 9.47 µM, CCOc1ccc(N(Cc2ccccc2)C(=O)c2nc(S(C)(=O)=O)ncc2Cl)cc1 4.47 µM, O=C(/C=C/c1ccc(Cl)c([N+](=O)[O-])c1)c1cccnc1 2.51 µM, CCOC(=O)N1CCN(C(c2cccnc2)c2ccc3cccnc3c2O)CC1 (stereo not given) 7.52 µM, COC(=O)/C=C\C(=O)Nc1cccc([N+](=O)[O-])c1 5.32 µM, CC1CCN(C(=S)c2ccc(-c3ccc(Cl)cc3Cl)o2)CC1 21.2 µM, Cc1cc(C)nc(S/C=C/C(=O)c2ccccc2)n1 3.55 µM, C=CCOc1ccc(/C=C2/C(=O)ON=C2C)cc1OCC 10.6 µM, O=c1[nH]c2ccccc2n2c(-c3ccccc3)nnc12 9.47 µM, O=c1cc(CO)oc(C(Nc2cccc(C(F)(F)F)c2)c2ccccn2)c1O (stereo not given) 16.8 µM, O=C(Nc1ccccc1)c1nnsc1S(=O)(=O)c1ccc(Cl)cc1 16.8 µM, CCCCS(=O)(=O)c1oc(-c2cccs2)nc1S(=O)(=O)c1ccccc1 2.24 µM, Cc1ccc(-c2nc3ccccn3c2Nc2c(C)cccc2C)o1 17.8 µM, C[C@@H](NC(=O)OC(C)(C)C)c1nnc(S(=O)(=O)Cc2ccccc2)o1 11.2 µM, O=C(Nc1nc(-c2ccncc2)cs1)C1COc2ccccc2O1 (stereo not given) 2.82 µM, O=C(CCN1CCc2ccccc2C(O)(c2ccccc2)C1)c1ccc2c(c1)OCCO2 (stereo not given) 10.6 µM, O=C(/C=C/c1ccccc1)c1ccccc1O 23.8 µM, Cc1cccc(CS(=O)(=O)c2ncc(Cl)c(C(=O)Nc3ccc(F)cc3)n2)c1 3.36 µM, COc1ccc(CS(=O)/C(Cl)=C(/Cl)C(=O)Nc2ccc(OC)nc2)cc1 (stereo not given) 5.97 µM, Cc1ccc(O)c(NC(=O)CCS(=O)(=O)c2nc(-c3ccc4c(c3)OCO4)cc(C(F)(F)F)n2)c1 14.1 µM, CSc1nnc(NC(=O)c2nc(S(=O)(=O)Cc3ccc(C)cc3)ncc2Cl)s1 7.52 µM, O=C1C=C(c2ccc(Cl)cc2)C(=O)N1Nc1ccccc1 2.99 µM, Cc1cccc(Oc2c([N+](=O)[O-])c(=O)n(C)c3ccccc23)c1 21.2 µM, c1ccc2c(C[n+]3csc4ccccc43)cccc2c1 5.62 µM, COC(=O)c1sc(-c2ccc(C(C)(C)C)cc2)cc1NC(=O)/C=C/C(=O)O 11.9 µM, O=[N+]([O-])c1c(NCCO)cc(Sc2nc3ccccc3s2)c2nonc12 3.36 µM, CCOC(=O)c1sc(=S)n2c1[nH]c(=O)c1ccc(C(=O)OC)cc12 7.94 µM, CC(=O)N(C1=C(Cl)C(=O)c2ccccc2C1=O)c1ccc(C(=O)O)cc1 7.94 µM, CCOC(=O)c1sc(NC(=O)CSc2nc(C)cc(C(F)(F)F)n2)c(C#N)c1C 11.9 µM
